# Bioassay records: PubChem, several laboratories
# Shown are actives, neighbours in structure and some others; about 3.9% of the full set was active somewhere.
# ALR H2O2 inh: inhibitors of human ALR sulfhydryl oxidase, primary screen, biochemical, H2O2 detection, HRP-luminol luminescence, single point | FAD-linked sulfhydryl oxidase ALR (Homo sapiens), P55789 | purified ALR, DTT oxidation | AID 485317, 2010 | inhibition, % (concentration not given with the values) | actives 3.8% (n = 290,000);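 active = mean replicate inhibition above about 79%, with every replicate also reaching it, limit read from the data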
# Target sequence (P55789 whole entry, looked up): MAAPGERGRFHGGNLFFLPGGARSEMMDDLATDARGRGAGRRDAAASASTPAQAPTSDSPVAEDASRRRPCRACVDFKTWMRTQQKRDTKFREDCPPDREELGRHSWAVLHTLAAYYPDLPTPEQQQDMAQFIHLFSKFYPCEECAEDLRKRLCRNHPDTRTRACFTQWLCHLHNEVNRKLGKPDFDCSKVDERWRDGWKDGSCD
# H9c2 protect: cardioprotection against H2O2-induced cell death, primary screen, uHTS, H9c2 cells, ATPLite luminescence; protection from H2O2 cell death, % at 20 µM; actives 0.63% (n = 360,000); H9c2 cardiomyocytes, H2O2 injury protection, 2 h; AID 588492, 2011;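 active = compounds giving at least 50% protection of heart cells from peroxide-induced death in the single-dose screen, raw or plate-pattern-corrected value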;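 note: 0% = DMSO wells with peroxide and 100% = DMSO wells without peroxide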
# SUMO HTRF inh: inhibitors of in vitro SUMOylation cascade, primary screen, biochemical, HTRF, uHTS; HTRF SUMOylation assay, SAE1/SAE2 + UBC9; inhibition, % at 35 µM; SUMO-conjugating enzyme UBC9 (Homo sapiens), P63279; actives 0.36% (n = 290,000); in the data active = inhibition above about 50%, passing the limit was not always enough
# NTR1 agonist: agonists of human NTR1, primary screen, imaging, U2OS cells, beta-arrestin-GFP, high content. AID 493036, 2011. Neurotensin receptor type 1 (Homo sapiens), P30989. actives 0.17% (n = 330,000). NTR1-U2OS beta-arrestin-GFP spot imaging, agonist mode. activation, % at 20 µM;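 active = activation at or above 40% of the spot to cytoplasm intensity ratio, with at least 20 cells analyzed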;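 note: 0% = DMSO without peptide and 100% = 100 nM NTR1 peptide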
# * = called active by the depositor; ? = inconclusive; · = not tested or not shown.
SMILES,ALR H2O2 inh,H9c2 protect,SUMO HTRF inh,NTR1 agonist
N#C/C(=C\c1ccc(O)c(O)c1)C(=O)Nc1ccccc1,99*,55*,·,3
CN(C)c1ccc(-c2nc3cc(N)ccc3o2)cc1,99*,-19,?,2
CS(=O)(=O)c1ccc(C(=O)OCC(=O)NC(=O)Cc2ccccc2)cc1,-9,3,·,0
COc1ccc(C(C)NCCC(c2ccc(OC(C)C)cc2)c2ccccc2OC)cc1 (stereo not given),-21,-21,-22,68*
Cc1ccc(CNC(=O)CSc2nc3ccccc3c(=O)n2CCCO)cc1,-5,1,-2,0
CN1C(=O)N(CC(=O)Nc2nccs2)C(=O)C12CCCCC2,2,2,·,1
COc1ccc(-c2n[nH]c(=S)n2N)c(OC)c1,17,6,5,0
CCC(C)N1CC(O)=C(c2nc3ccccc3[nH]2)C1=N (stereo not given),82*,-2,-10,0
O=S(=O)(c1cccc(-c2csc(-c3cccnc3)n2)c1)N1CCOCC1,99*,5,11,0
COC(=O)CSc1ccc(S(=O)(=O)N2CCC(C)CC2)cc1[N+](=O)[O-],-3,3,8,6
O=C(CCc1ccc(O)c(O)c1)NNC(=S)Nc1ccc(Br)cc1Cl,99*,19,-21,-1
Cc1ccccc1-c1nn(-c2ccc(F)cc2F)cc1CNCCCO,-3,-6,9,-1
CCCS(=O)(=O)N1CCC(C(=O)NCCN(CC)c2ccccc2)CC1,71,1,-5,1
